# Data reported in article PMC4336329 (PLoS ONE, 2015).
# The campaign covered roughly 310,000 compounds. About 14,000 (4.5%) showed an effect of 50% or more. The effect is printed as a negative number. What follows is part of a selection rich in strong results, with near analogues and random picks from the rest.
# Biological target: human ether-à-go-go-related gene (hERG) potassium channel (human, UniProt Q12809)
# Test: primary screen, population patch clamp on CHO cells stably expressing hERG; higher = less effect of the substance
# 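Further: peak tail current of the secondary pulse compared with the same well before compound.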
# Sequence of human ether-à-go-go-related gene (hERG) potassium channel (Q12809 whole entry, looked up): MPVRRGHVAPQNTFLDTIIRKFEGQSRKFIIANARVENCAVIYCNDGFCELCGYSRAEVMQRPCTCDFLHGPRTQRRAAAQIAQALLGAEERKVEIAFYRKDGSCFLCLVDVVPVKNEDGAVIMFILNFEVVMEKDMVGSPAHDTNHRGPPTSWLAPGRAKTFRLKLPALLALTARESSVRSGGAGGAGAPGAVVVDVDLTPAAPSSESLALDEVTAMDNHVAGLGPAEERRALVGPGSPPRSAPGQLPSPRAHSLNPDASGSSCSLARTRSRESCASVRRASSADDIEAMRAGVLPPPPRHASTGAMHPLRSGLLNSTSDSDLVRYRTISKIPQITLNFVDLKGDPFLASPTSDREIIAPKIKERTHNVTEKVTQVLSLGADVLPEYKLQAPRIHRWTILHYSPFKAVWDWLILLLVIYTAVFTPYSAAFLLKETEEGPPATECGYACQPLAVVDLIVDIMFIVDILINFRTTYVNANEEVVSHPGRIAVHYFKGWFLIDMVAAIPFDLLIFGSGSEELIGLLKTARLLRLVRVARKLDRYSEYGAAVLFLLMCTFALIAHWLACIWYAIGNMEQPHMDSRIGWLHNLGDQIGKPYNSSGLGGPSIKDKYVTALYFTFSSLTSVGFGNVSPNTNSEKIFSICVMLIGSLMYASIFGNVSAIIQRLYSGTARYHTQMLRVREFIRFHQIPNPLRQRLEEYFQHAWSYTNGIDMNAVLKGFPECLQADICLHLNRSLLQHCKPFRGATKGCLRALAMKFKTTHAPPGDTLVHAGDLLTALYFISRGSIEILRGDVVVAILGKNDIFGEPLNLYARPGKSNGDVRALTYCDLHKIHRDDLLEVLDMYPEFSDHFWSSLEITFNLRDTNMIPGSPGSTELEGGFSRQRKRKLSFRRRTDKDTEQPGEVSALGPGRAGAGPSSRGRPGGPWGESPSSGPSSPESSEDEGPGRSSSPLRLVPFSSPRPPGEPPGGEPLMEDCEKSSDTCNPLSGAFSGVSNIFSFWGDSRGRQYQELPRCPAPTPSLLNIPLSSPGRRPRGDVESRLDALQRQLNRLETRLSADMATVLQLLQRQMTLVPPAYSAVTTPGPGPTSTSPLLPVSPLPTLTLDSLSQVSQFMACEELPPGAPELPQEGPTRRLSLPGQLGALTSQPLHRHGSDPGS
row,Compound,"hERG current change (%, negative = inhibition) at 10uM"
1,CSCC(NS(=O)(=O)c1ccc(C)cc1)C(=O)O (stereo not shown),8.98%
2,CCOC(=O)C1=C(C)NC(=O)NC1c1cc2c(cc1Br)OCO2 (stereo not shown),6.32%
3,OCC1(Cc2ccccc2)CCCN(Cc2cnn(-c3ccccc3)c2)C1 (stereo not shown),-59.4%
4,Cc1ncoc1C(=O)Nc1cccc(Cl)c1,-7.91%
5,O=C(Nc1ccccc1C(F)(F)F)c1ccc(CN2CCC(Cc3ccccc3)CC2)cc1,-42.4%
6,CC(C)N(Cc1cnn(C)c1)Cc1nc(-c2ccc(Cl)cc2)no1,3.63%
7,O=C(CCN1CCN(c2ccc(F)cc2)CC1)Nc1ccccc1F,-43%
8,Cc1ccc(S(=O)(=O)NCc2n[nH]c(=S)n2C)cc1,21%
9,CCn1cc(/C=C(\NC(=O)c2ccccc2F)C(=O)NCCCn2ccnc2)c2ccccc21,-69%
10,Cc1ccccc1C(=O)c1cccn1CC(=O)NCCCN1CC(C)CC(C)C1 (stereo not shown),-72.1%
11,Cn1c(SCCS(=O)(=O)c2ccc(Cl)cc2)nnc1-c1ccccc1,-19.3%
12,CCn1c(SCC(=O)N2CCCC2)nc2ccccc2c1=O,-23%
13,COc1cccc(-n2nnnc2SCC(=O)NCCc2ccccc2)c1,-20.8%
14,O=C(CN1CCCC1)Nc1c2c(nc3ccccc13)N(Cc1ccccc1)CC2.O=C(O)C(=O)O,6.05%
15,Cc1ccc(N2C(=O)NC(=O)/C(=C\c3cn(CC(=O)O)c4ccccc34)C2=O)cc1,16.8%
16,O=C(NCCCN1CCOCC1)c1c(O)c2cc(Br)cc(Br)c2[nH]c1=O,-64.6%
17,Fc1ccc(N2CCN(Cc3cc4c(cc3Br)OCO4)CC2)cc1,7.74%
18,Cc1ccc(C(=O)N/C(=C\c2ccc3c(c2)OCO3)C(=O)Nc2ccc(C(=O)O)cc2)cc1,17.9%
19,O=C(NCCN1CCN(c2ccccc2F)CC1)c1cccn2c(=O)c3ccccc3nc12,-71.5%
20,COc1ccc(CCNc2nc(-c3cccnc3)nc3ccccc23)cc1OC,-1.54%
21,Cc1c(N(C)C(=O)C23CC4CC(CC(C4)C2)C3)c(=O)n(-c2ccccc2)n1C,-1.09%
22,c1ccc(Oc2ccc(-c3ccnc4ncnn34)cc2)cc1,10.7%
23,CCOc1ccc(CC2CC(=O)NC2=O)cc1 (stereo not shown),12.5%
24,O=S(=O)(c1cccc(C(F)(F)F)c1)N1CCC(c2nc3ccccc3[nH]2)CC1,0.277%
25,Nc1[nH]n2c(=O)cc(-c3ccccc3)nc2c1N=Nc1ccccc1,11%

row,Compound,"hERG current change (%, negative = inhibition) at 10uM"
1,COC(=O)Cn1c(C)c(C(C)=O)c(C(C)=O)c1C,14.1%
2,COc1cc(C(=O)OCc2cc(=O)c(O)co2)ccc1OC(F)F,-12.9%
3,Cc1cc2c(cc1S(=O)(=O)NCc1ccc(Cl)cc1)OCC(=O)N2,-57.9%
4,O=C(Nc1cccc(F)c1)c1ccc(S(=O)(=O)NCC2CCCO2)cc1 (stereo not shown),-12.2%
5,CCN(CC)C(=O)COc1ccc(-c2nnc(N3CCCCC3)c3ccccc23)cc1,-25.4%
6,COC(=O)c1ccc(N2CCOCC2)c(NC(=O)c2cccs2)c1,-5.27%
7,Cl.NC(N)=Nc1nc(-c2ccccc2)c2cc(Cl)ccc2n1,-67.9%
8,CCC(CC)c1nnc(NC(=O)c2cc(C(=O)OC)cc([N+](=O)[O-])c2)s1,7.7%
9,O=C(c1cc(Cl)ccc1[N+](=O)[O-])n1cnc2ccccc21,-11.9%
10,CCN1CCN(CCCOc2ccc(Cl)cc2Br)CC1.O=C(O)C(=O)O,-69%
11,CCOc1ccc(CC(=O)Nc2ccc(-c3ccc4nnc(C)n4n3)cc2)cc1,-40.4%
12,Cc1ccc(C(=O)CSc2ccccn2)cc1,-7.25%
13,O=C(N/N=C/c1ccc([N+](=O)[O-])o1)c1cc(-c2ccc(-c3ccccc3)cc2)nc2ccccc12,17.7%
14,CC(=O)Nc1ccc(S(=O)(=O)N2CCC(c3nc4ccccc4[nH]3)CC2)cc1,-18.4%
15,O=C(c1cccc(Cl)c1)N1CCN(Cc2ccccc2F)CC1,10.1%
16,CC1=CC(=C(C#N)c2nc3ccccc3s2)C=C(C)N1c1ccc(F)cc1F,13.3%
17,CCc1ccc(NC(=O)c2cnn(-c3ccccc3)c2C2CCNCC2)cc1.Cl,-60%
18,CCOc1cc(C(=S)N2CCOCC2)ccc1OS(=O)(=O)c1ccc(Br)cc1,-1.54%
19,CCOC(=O)Cc1csc(NC(=O)/C=C/c2ccc(Cl)cc2)n1,-9.29%
20,COc1ccc(CN(CCN(C)C)Cc2ccccc2)c(OC)c1.O=C(O)C(=O)O,-46.1%
21,O=C(Nc1cccc2ccccc12)/C(=C/c1ccc([N+](=O)[O-])cc1)NC(=O)c1ccccc1,-55.6%
22,O=C(NC(=S)Nc1ccc(CN2CCOCC2)cc1)c1cccc([N+](=O)[O-])c1,10.7%
23,O=C(CNC(=S)N(CCCN1CCOCC1)Cc1cccs1)NC1CCCCCCC1,-61.1%
24,CC1(C)SC(=S)N(NC(=O)Nc2ccccc2)C1N(O)C(=O)Nc1ccccc1 (stereo not shown),12.7%
